25 compounds from PubChem BioAssay (NCATS) can be followed below.

Results filed as inconclusive are left out. The source made the active and inactive calls. Calls come from the whole dose curve; as a rule, active = well fitted curve in the direction sought with a large enough effect; inconclusive = small, poorly fitted or top-dose-only effect, or another doubt; inactive = no such curve, though single readings can be large; an effect the other way counts as inactive or inconclusive.

Assay [1] can be described thus: Primary qHTS for inhibitors of nuclear receptor binding SET domain protein 2 (NSD2) in an isogenic RCH-ACV NSD2 p.E1099K mutant (9B) (AID 1645876). For activity change, negative = viability loss: % is set by controls: 0 for no effect and ±100 for the full control effect. Note: nearly all actives have a fitted effect of over 70% in size. Note: potency is the fitted concentration of half-maximal effect.
Assay [2] is described as follows: Primary qHTS for inhibitors of nuclear receptor binding SET domain protein 2 (NSD2) in an RCH-ACV wild type WT cells (2C) (AID 1645877). Note: nearly all actives have a fitted effect of over 70% in size. Note: potency is the fitted concentration of half-maximal effect.
In assay [3] the target is Rap guanine nucleotide exchange factor 3 (Homo sapiens) (UniProt O95398). In words: Confirmatory qHTS for antagonist of cAMP-regulated guanine nucleotide exchange factor 3 (EPAC1) (AID 1645880). Note: potency is the fitted concentration of half-maximal effect; nearly all actives have a fitted effect of over 55% in size. The settings on record: EPAC1 Rap1B-BODIPY-GDP exchange, fluorescence. An outline of the steps:
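Released BODIPY-GDP fluoresces less than Rap1-bound BODIPY-GDP; the signal is followed at 480/540 nm at 5-min intervals over 30 min, after 5 min at room temperature. Reactions contain 100 nM EPAC1, 250 nM RAP1B-BODIPY-GDP and 50 uM GDP; results are normalized to ATA and DMSO.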
For orientation: Quantitative high-throughput screening tests each substance at several concentrations.

For assay [4] the target is unchanged. In words: Confirmatory qHTS for agonist of cAMP-regulated guanine nucleotide exchange factor 3 (EPAC1) (AID 1645881).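 Note: EPAC1 catalysed release of BODIPY-GDP from Rap1B seen as fluorescence loss; 100% = effect of cAMP agonist control; nearly all actives have a fitted effect of over 75% in size.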
The target in assay [5] is Rap guanine nucleotide exchange factor 4 (Homo sapiens) (UniProt Q8WZA2). In words: Confirmatory qHTS for agonist of cAMP-regulated guanine nucleotide exchange factor 4 (EPAC2) (AID 1645884).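 Note: nucleotide exchange releases bodipy-GDP from Rap1 and this lowers its fluorescence; % is set by controls: 0 for no effect and ±100 for the full control effect; nearly all actives have a fitted effect of over 65% in size.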
Rap guanine nucleotide exchange factor 4 (Homo sapiens), sequence (Q8WZA2 whole entry, looked up): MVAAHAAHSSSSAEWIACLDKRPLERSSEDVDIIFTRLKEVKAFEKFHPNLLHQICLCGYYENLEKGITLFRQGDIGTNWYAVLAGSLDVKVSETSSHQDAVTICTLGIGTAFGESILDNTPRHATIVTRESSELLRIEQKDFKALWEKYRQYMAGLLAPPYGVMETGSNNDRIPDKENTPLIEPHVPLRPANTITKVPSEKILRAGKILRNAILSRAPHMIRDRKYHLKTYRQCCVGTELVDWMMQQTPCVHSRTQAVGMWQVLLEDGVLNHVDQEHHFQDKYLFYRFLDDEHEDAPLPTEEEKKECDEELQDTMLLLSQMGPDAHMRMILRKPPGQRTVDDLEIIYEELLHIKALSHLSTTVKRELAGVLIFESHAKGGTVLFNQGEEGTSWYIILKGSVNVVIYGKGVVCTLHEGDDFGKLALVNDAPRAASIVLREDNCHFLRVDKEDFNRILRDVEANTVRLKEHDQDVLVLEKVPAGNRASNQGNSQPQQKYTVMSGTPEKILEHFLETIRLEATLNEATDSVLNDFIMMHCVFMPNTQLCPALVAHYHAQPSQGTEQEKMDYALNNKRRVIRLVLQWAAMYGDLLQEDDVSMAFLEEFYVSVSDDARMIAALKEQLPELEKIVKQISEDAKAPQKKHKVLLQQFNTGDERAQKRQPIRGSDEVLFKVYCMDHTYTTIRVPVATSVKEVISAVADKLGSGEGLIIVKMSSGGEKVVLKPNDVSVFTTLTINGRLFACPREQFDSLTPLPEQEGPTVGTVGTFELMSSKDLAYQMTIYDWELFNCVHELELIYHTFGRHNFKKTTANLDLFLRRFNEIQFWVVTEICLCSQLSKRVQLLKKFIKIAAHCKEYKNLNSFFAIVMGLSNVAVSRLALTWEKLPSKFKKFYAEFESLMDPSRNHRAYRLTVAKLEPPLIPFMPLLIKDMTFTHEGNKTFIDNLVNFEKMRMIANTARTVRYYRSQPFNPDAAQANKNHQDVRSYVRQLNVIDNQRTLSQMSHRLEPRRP
For assay [6], the target named is Rap guanine nucleotide exchange factor 3 (Homo sapiens) (UniProt O95398). In words: Counterscreen qHTS for antagonist of cAMP-regulated guanine nucleotide exchange factor 3 (EPAC1) (AID 1645888). Note: % of control where 0% means no effect. An outline of the steps: (§1)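 Measured: fluorescence of BODIPY-GDP bound to Rap1B, which falls as exchange proceeds. Conditions include 50 uM competing GDP, 5 and 30 min reads, and a later cAMP challenge for antagonist detection.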
Rap guanine nucleotide exchange factor 3 (Homo sapiens), sequence (O95398 whole entry, looked up): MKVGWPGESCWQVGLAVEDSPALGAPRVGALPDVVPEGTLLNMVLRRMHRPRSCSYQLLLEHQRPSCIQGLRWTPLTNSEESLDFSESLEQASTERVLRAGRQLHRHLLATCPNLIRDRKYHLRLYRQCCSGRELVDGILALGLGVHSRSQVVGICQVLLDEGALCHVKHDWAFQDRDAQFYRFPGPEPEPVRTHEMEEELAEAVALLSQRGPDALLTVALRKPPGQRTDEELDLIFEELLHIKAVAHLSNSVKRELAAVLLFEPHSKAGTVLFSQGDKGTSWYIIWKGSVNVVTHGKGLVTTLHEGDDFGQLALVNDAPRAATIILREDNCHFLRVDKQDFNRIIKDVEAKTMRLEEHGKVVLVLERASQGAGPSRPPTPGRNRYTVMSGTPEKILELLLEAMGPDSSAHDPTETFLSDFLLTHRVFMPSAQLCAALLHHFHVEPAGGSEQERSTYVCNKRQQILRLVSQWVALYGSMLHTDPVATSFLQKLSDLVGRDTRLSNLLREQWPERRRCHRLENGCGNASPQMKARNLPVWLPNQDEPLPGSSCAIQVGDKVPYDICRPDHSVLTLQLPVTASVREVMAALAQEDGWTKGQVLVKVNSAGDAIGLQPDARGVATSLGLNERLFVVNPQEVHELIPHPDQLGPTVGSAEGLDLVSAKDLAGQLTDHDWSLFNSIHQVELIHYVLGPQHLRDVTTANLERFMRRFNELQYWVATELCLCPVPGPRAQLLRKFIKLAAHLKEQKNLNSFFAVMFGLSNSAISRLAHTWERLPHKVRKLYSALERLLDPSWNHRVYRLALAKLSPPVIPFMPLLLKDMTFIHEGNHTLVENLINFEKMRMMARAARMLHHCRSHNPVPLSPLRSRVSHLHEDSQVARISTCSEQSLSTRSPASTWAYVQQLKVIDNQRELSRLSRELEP

Assay [7] has the same target. In words: Counterscreen qHTS for agonist of cAMP-regulated guanine nucleotide exchange factor 3 (EPAC1) (AID 1645889). Note: % of control where 0% means no effect; nearly all actives have a fitted effect of over 40% in size. An outline of the steps: as §1
(In general: Counterscreens check selectivity or assay interference.)

The target in assay [8] is Catechol O-methyltransferase (Homo sapiens) (UniProt P21964). In words: Confirmatory Screen for Target Class Profiling of Small Molecule Inhibitors of Methyltransferases (AID 1745852). For activity change, negative = inhibition: % is set by controls: 0 for no effect and ±100 for the full control effect. The settings on record: MTase-Glo luminescence, SAH detection, recombinant enzyme; measured here: COMT max response; stronger effect = lower value.
Catechol O-methyltransferase (Homo sapiens), sequence (P21964 whole entry, looked up): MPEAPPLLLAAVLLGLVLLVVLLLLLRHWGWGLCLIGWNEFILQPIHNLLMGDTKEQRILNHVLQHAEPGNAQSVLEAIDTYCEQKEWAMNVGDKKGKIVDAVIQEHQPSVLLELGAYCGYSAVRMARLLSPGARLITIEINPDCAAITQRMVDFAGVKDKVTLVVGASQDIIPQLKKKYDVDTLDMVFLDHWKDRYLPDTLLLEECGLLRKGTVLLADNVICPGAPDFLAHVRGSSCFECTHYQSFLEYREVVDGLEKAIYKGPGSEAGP
In assay [9] the target is Guanidinoacetate N-methyltransferase (Homo sapiens) (UniProt Q14353). Described as above. To be noted: MTase-Glo luminescence, SAH detection, recombinant enzyme; activity change, negative = inhibition: at 57.3 µM (top of the series) unless noted.
The target in assay [10] is Nicotinamide N-methyltransferase (Homo sapiens) (UniProt P40261). The description is as above. The settings on record: MTase-Glo luminescence, SAH detection, recombinant enzyme; measured here: NNMT max response; stronger effect = lower value.
Nicotinamide N-methyltransferase (Homo sapiens), sequence (P40261 whole entry, looked up): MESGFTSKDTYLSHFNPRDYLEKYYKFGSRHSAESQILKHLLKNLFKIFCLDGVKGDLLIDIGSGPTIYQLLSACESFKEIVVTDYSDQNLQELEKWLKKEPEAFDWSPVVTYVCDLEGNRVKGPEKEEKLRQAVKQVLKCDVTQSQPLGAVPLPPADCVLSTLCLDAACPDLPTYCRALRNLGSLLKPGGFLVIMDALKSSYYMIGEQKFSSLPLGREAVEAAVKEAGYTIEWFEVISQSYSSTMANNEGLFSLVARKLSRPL
The target of assay [11] is Phenylethanolamine N-methyltransferase (Homo sapiens) (UniProt P11086). Described as above. To be noted: MTase-Glo luminescence, SAH detection, recombinant enzyme; measured here: PNMT max response; stronger effect = lower value.
Phenylethanolamine N-methyltransferase (Homo sapiens), sequence (P11086 whole entry, looked up): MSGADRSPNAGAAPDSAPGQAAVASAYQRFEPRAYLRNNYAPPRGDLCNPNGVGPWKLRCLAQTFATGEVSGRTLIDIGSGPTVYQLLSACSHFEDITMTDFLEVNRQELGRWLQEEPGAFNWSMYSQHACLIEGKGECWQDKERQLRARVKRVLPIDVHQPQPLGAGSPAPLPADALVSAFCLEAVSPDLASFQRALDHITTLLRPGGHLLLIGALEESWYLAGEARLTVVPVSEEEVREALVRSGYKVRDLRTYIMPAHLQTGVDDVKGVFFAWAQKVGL

For the compound `CC/C=C\[C@H](O)[C@H](O)C1=C(C)C(=O)[C@]2(O1)C(=O)N[C@@](O)(C(=O)c1ccccc1)[C@@H]2O`, the Potency entry in [1] and in assay [2] was “inactive” throughout.
For the compound `C=C(CO)C(=O)O[C@H]1C[C@@]23O[C@@H]2CC/C(=C/[C@H]2OC(=O)C(=C)[C@H]12)CO[C@H]3O`, the Potency in [2] is 8.98 µM (active).
As for `CC(C)c1ccc2c(c1)CCC1[C@](C)(C(=O)O)CCC[C@]21C` (stereo partly specified), the Potency entry in assay [1] and in assay [2] was “inactive” throughout.
On to `O=C(OCc1ccccc1O[C@@H]1O[C@H](CO)[C@@H](O)[C@H](O)[C@H]1O)C1(O)C=CCCC1O` (stereo partly specified), for which the Potency entry in [1] and in assay [2] was “inactive” in each case.
As for `CCc1nnc(NS(=O)(=O)c2ccc(NC(=S)NC(=O)/C=C/c3ccc(F)cc3)cc2)s1`, the Potency result in assay [1] and in assay [2] was “inactive” each time. For the same compound, in assay [3], the Potency was 37.9 µM (active). Moreover, the outcome in assay [4], in assay [5], in assay [6] and in [7] was “inactive” in each case.
For `N=C(N)c1ccc2nc(-c3cc(CC(=O)NC(CC(=O)O)C(=O)O)cc(-c4cc(S(N)(=O)=O)ccc4O)c3O)[nH]c2c1` (stereo unspecified), the Potency result in [1] and in assay [2] was “inactive” in each case.
`C/C=C(\C)C(=O)OCC1OC(OCC2OC(OC3(CO)OC(CO)C(O)C3O)C(O)C(O)C2O)C(O)C(O)C1O` (stereo unspecified): the Potency entry in [1] and in assay [2] was “inactive” in each case.
For the compound `COc1ccc(CCC(=O)c2c(O)cc(O[C@@H]3O[C@H](CO)[C@@H](O)[C@H](O)[C@H]3O[C@@H]3O[C@@H](C)[C@H](O)[C@@H](O)[C@H]3O)cc2O)cc1O`, the Potency entry in assay [1] and in [2] was “inactive” in each case.
For `COC(=O)C1C(O)CCC2CN3CCc4c([nH]c5ccccc45)C3CC21` (stereo unspecified), the Potency entry in [1] and in assay [2] was “inactive” throughout.
Turning to `COc1cc2c(cc1O)C(c1ccc(O)cc1)C(C)C(C)C2` (stereo unspecified), the Potency in assay [1] is 25.8 µM (active); in [2], 18.3 µM (active).
As to `CC(=O)OC1(C)CC(O)C2(O)C=COC(OC3OC(CO)C(O)C(O)C3O)C12` (stereo unspecified), the Potency result in assay [1] and in [2] was “inactive” in each case.
For `CC1=C2C(=O)C=C(CO[C@@H]3O[C@H](CO)[C@@H](O)[C@H](O)[C@H]3O)[C@@H]2[C@H]2OC(=O)[C@H](C)[C@@H]2CC1`, the Potency entry in assay [1] and in [2] was “inactive” throughout.
With `COc1cc(/C=C/c2ccccc2)c(C(=O)O)c(O)c1CC=C(C)C`, the Potency entry in assay [1] and in [2] was “inactive” each time.
In the case of `COC(=O)C1=COC(OC2OC(CO)C(O)C(O)C2O)C2C(C)CC(=O)C12O` (stereo unspecified), the Potency entry in assay [1] and in assay [2] was “inactive” each time.
Consider `CC(=O)O[C@@H]1[C@H](O[C@@H]2OC[C@](O)(CO)[C@H]2O)[C@@H](O[C@@H]2O[C@@H](C)[C@H](O)[C@@H](O[C@@H]3O[C@H](CO)[C@@H](O)[C@H](O)[C@H]3O)[C@H]2O)[C@H](OC(=O)[C@]23CCC(C)(C)C[C@H]2C2=CCC4[C@@]5(C)C[C@H](O)[C@H](O[C@@H]6O[C@H](C(=O)O)[C@@H](O)[C@H](O)[C@H]6O)[C@@](C)(C(=O)O)C5CC[C@@]4(C)[C@]2(C)CC3)O[C@@H]1C` (stereo partly specified), for which the activity change, negative = viability loss in assay [1] is 4.2% [at 9.23 µM] (inactive). The outcome in assay [2] was “inactive [at 9.23 µM]”.
For the compound `C=C1CCC2C(C)(C)CC(O)CC2(C)C1CCC(C)CCOC(=O)CCC(=O)O` (stereo unspecified), the Potency result in assay [1] is “inactive”.
Consider `O=C(/C=C/c1ccccc1)OC[C@H]1O[C@@H](OC(=O)c2cc(O)c(O)c(O)c2)[C@H](O)[C@@H](O)[C@@H]1O`, for which the Potency entry in assay [1] and in assay [2] was “inactive” each time. Moreover, the figures for the activity in [8], in assay [10] and in assay [11] were -76.6%, -4.41% and -0.813%, respectively. For the same compound, the activity change, negative = inhibition in assay [9] is -1.37% [at 29.8 µM].
As for `O=C(OCC1=CC(Cl)C(O)C(OC(=O)c2ccccc2)C1O)c1ccccc1` (stereo unspecified), in [1], the Potency result is “inactive”.
As for `CC(=O)O[C@@H]1[C@H](OC(C)=O)C[C@@]2(C)C(CC[C@@H](C)[C@]23Cc2c(O)cc4c(c2O3)CN([C@@H](CCC(=O)O)C(=O)O)C4=O)C1(C)C` (stereo partly specified), the Potency result in assay [1] and in assay [2] was “inactive” each time.
On to `Cc1c(O)cc2c(c1O)COC1(O)CCCOC21` (stereo unspecified), for which the Potency result in [1] and in [2] was “inactive” each time.
Regarding `C/C=C(\C)C(=O)OCC1OC(OC2OC(CO)C(O)C(O)C2O)C(O)C(O)C1O` (stereo unspecified), the Potency result in assay [1] and in assay [2] was “inactive” throughout.
On to `COC(=O)C1=CO[C@@H](O[C@@H]2O[C@H](CO)[C@@H](O)[C@H](O)[C@H]2O)[C@@H]2C(CO)=CC[C@H]12`, for which the Potency entry in [1] and in [2] was “inactive” throughout.
For `C/C(=C\CCC(C)(C)O)CCO[C@@H]1O[C@H](CO[C@@H]2O[C@@H](C)[C@H](O)[C@@H](O)[C@H]2O)[C@@H](O)[C@H](O)[C@H]1O`, the Potency result in assay [1] and in assay [2] was “inactive” each time.
In the case of `CC1CCC2(NC1)OC1C(O)C3C4CCC5CC(O[C@@H]6O[C@H](CO)[C@@H](O)[C@H](O)[C@H]6O[C@@H]6O[C@@H](C)[C@H](O)[C@@H](O)[C@H]6O)CCC5(C)C4CCC3(C)C1C2C` (stereo partly specified), the Potency result in assay [1] and in assay [2] was “inactive” throughout.
With `COC(=O)C1=CO[C@@H](O[C@@H]2O[C@H](CO)[C@@H](O)[C@H](O)[C@H]2O)/C(=C\CO)[C@@H]1CC(=O)OCCc1ccc(O)cc1`, the Potency entry in assay [1] and in assay [2] was “inactive” in each case.
